An excerpt weighted towards active compounds, which were near 19% of everything screened.
TDP1 cell noCPT = qHTS for Inhibitors of human tyrosyl-DNA phosphodiesterase 1 (TDP1): qHTS in cells in absence of CPT | AID 686978, 2013 | hit rate 15% among 420,000 | Potency, µM (series often up to 46.2 µM), for inactives: top-dose activity change, negative = growth inhibition, actives largely listed as inhibitors | DT40 Tdp1-/- hTDP1 cells, no CPT, ATP luminescence, 48 h; also: potency is read from the fitted curve at half-maximal effect; nearly all actives have a fitted effect of over 55% in size
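Stably hTDP1-transfected Tdp1-null chicken DT40 cells were treated with library compounds minus camptothecin and grown for at least 48 hr at 37 °C, after which cellular ATP was quantified by luminescence.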
HT1080-NT tox = qHTS for induction of synthetic lethality in tumor cells producing 2HG: qHTS for the HT-1080-NT fibrosarcoma cell line; Potency, µM (doses to about 46.1 µM), without a hit: at the highest dose activity, negative = less viability, usual class: cytotoxic; HT-1080-NT fibrosarcoma viability, CellTiter-Glo ATP luminescence, 48 h; AID 686970, 2013; hit rate 1.6% among 360,000;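 also: NT is the 2HG producing partner of a matched IDH1 knockdown line; potency is read from the fitted curve at half-maximal effect; 0% = DMSO-treated cells and -100% = media-only wells without cells; nearly all actives have a fitted effect of over 55% in size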
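Read-out is CellTiter-Glo luminescence after 10 minutes at room temperature, following 48 hours' compound treatment of HT-1080-NT cells (750 cells/well, RPMI, 5% FBS, 37 degrees C).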
HT1080 IDH1KD tx = qHTS for induction of synthetic lethality in tumor cells producing 2HG: qHTS for the HT-1080-IDH1KD cell line; hit rate 2% among 360,000; Potency, µM (top dose mostly 46.1 µM), for the others: top-dose activity, negative = toxicity, most hits filed as cytotoxic; HT-1080 IDH1 knockdown viability, ATP luminescence, 48 h;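 also: potency is read from the fitted curve at half-maximal effect; 0% = DMSO wells and -100% = cell-free medium wells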
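Viability of IDH1-knockdown HT-1080 fibrosarcoma cells was assessed by CellTiter-Glo after 48 h at 37 °C with titrated compound; concentration-effect curves were classified by fit quality and response size.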
TDP1 cell CPT = qHTS for Inhibitors of human tyrosyl-DNA phosphodiesterase 1 (TDP1): qHTS in cells in presence of CPT; chicken DT40 Tdp1-/-;hTDP1 cells + 20 nM CPT, ATP luminescence, 48 h; Potency, µM (doses to about 46.2 µM), without a hit: at the top dose activity change, negative = growth inhibition, usual class: inhibitors; hit rate 12% among 420,000; AID 686979, 2013; also: potency is read from the fitted curve at half-maximal effect; nearly all actives have a fitted effect of over 55% in size
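Chicken DT40 Tdp1-/- cells stably complemented with human TDP1 were seeded at 400 cells/well in medium containing 20 nM camptothecin, exposed to pin-transferred compounds, and grown at 37 °C for at least 48 hr. Viability was read as ATP luminescence.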
IL1B secr inh = qHTS for Inhibitors of Inflammasome Signaling: IL-1-beta AlphaLISA Primary Screen; THP-1 LPS/ATP IL-1B secretion, AlphaLISA, 16 h; stronger effect = lower value; activity change, % at 57.5 µM; hit rate 4.7% among 360,000; AID 743279, 2014; in the data active = activity change below about -50%; inconclusive = mostly about -30% to -49%
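Secreted IL-1B measured by AlphaLISA bead assay after 16 h compound exposure of THP-1 cells; compounds (final up to 57.5 uM) added 1 h before LPS (250 ng/mL) and ATP (1.25 mM) stimulation; lower signal means less secretion.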
* marks the source's active call; other numbers are inactive results; i = inactive; ? = inconclusive; nt = no result given; [ ] = remark or other dose. Unless noted, calls follow the shape of the dose curve; as a rule, active = well fitted curve in the direction sought with a large enough effect; inconclusive = small, poorly fitted or top-dose-only effect, or another doubt; inactive = no such curve, though single readings can be large; an effect the other way counts as inactive or inconclusive. Unless noted, % is scaled to controls: 0 for no effect and ±100 for the full control effect.

SMILES	TDP1 cell noCPT	HT1080-NT tox	HT1080 IDH1KD tx	TDP1 cell CPT	IL1B secr inh
CC1(C(=O)Nc2ccc3c(c2)OCO3)Cc2c(-c3cccc(C(N)=O)c3)ccnc2O1 (stereo unspecified)	4.1µM*	?	3.7µM*	2.9µM*	15
COc1ccc(Nc2nnc(-c3ccc(N4CCOCC4)c([N+](=O)[O-])c3)c3ccccc23)cc1	23µM*	7%	13%	23µM*	19
CCc1ccc(NC(=O)CSc2nnc3[nH]c(=O)cc(-c4ccccc4)n23)cc1	7%	nt	nt	?	nt
C=CCn1c(SCC(=O)NCCOC)nnc1-c1cc2c(s1)CCC(CC)C2 (stereo unspecified)	18µM*	-1%	1%	?	-19
COc1ccc(C2=Nn3c(nnc3-c3ccco3)SC2)cc1OC	23µM*	-22%	-13%	?	-16
C[C@@H]1CCC(=O)N(CC[C@H](Sc2ccc(Br)cc2)c2ccccc2)CC1	20µM*	?	?	18µM*	-71*
Cc1cc(C)c(S(=O)(=O)Nc2ncn[nH]2)cc1C	-25%	19%	-2%	-2%	-3
O=C(Nc1ccc2oc(-c3cccnc3)nc2c1)c1ccccc1F	-19%	nt	nt	-20%	nt
Cc1ccc(-c2cc(-c3ccc(F)cc3)c(C#N)c(N)n2)o1	?	-17%	?	?	1
COC(=O)C1CC23C=CCN4CCC5(c6ccccc6NC15C2C)C43 (stereo unspecified)	1.3µM*	0.58µM*	0.73µM*	1µM*	38
O=C(NCC1CC1)[C@]1(C(F)(F)F)C[C@H](CCC2CCCCC2)CCCO1	23µM*	4%	25%	?	38
CC(=O)Nc1ccc(N=Nc2c(C)[nH]n(C(N)=S)c2=O)cc1	-13%	4%	2%	-16%	-7
O=C(CSc1nnc2scc(-c3ccccc3)n12)NCC1CCCO1 (stereo unspecified)	3%	15%	-3%	19%	0
CC1=C(C(=O)N2CCCCCC2)CC(CC(=O)NC2CCCCC2)C(=O)N1Cc1ccc(C(C)(C)C)cc1 (stereo unspecified)	21µM*	-6%	-16%	15µM*	-73*
O=C(C1=C[C@@H](c2ccc(C(F)(F)F)cc2)C[C@@H](OCCCCO)O1)N1CCCCCCC1	?	1%	9%	23µM*	-19
O=C1CCCC/C=C\C[C@H](CC(=O)N(CCO)Cc2ccccc2)C(=O)N2CCC[C@@H]2CO1	?	1%	-5%	16µM*	9
COc1ccc(C(CC(=O)Nc2ncccc2C)N2Cc3ccccc3C2=O)cc1OC (stereo unspecified)	-13%	-10%	-12%	-18%	20
C/C(=N\NC(=O)c1nc2ccccn2c1C)c1cc2ccccc2o1	?	-28%	-16%	-24%	5
O=C(c1ccccc1-n1cccn1)N1CCOc2ccc(CN3CCOCC3)cc2C1	-22%	nt	nt	12%[9.04 µM]	nt
CCNC(=O)C1(C)CCCN(C(=O)c2nc(C)oc2C)C1 (stereo unspecified)	-6%	-29%	7%	-10%	-5
O=C(NCc1ccccn1)/C(=N/O)c1ccccc1	15µM*	25%	26%	15µM*	12
CCCCC(CC)COC(=O)/C=C/c1ccc(OC)cc1 (stereo unspecified)	4%	nt	nt	1%	nt
CCOc1ccccc1C(=O)Nc1c(NC)c2ccccc2oc1=O	?	nt	nt	0%	nt
COCCCN1C(=O)c2ccc(C(=O)N3CCN(c4ccccc4OC)CC3)cc2C1=O	16%	0%	0%	-10%	11
CCn1c(SC(C)C(=O)Nc2ccc(C)cc2)nnc1-c1ccccc1 (stereo unspecified)	-29%	nt	nt	-12%	nt
SMILES	TDP1 cell noCPT	HT1080-NT tox	HT1080 IDH1KD tx	TDP1 cell CPT	IL1B secr inh
COc1cc(O)c(C(CCN2CCCC2)c2ccc3c(c2)OCO3)c(OC)c1 (stereo unspecified)	23µM*	-1%	-7%	23µM*	?
CCC1CCCCN1S(=O)(=O)c1ccc(C(=O)Nc2sc3c(c2C(=O)NC)CCC3)cc1 (stereo unspecified)	16µM*	nt	nt	21µM*	nt
CCCCNC(=O)C1(C)CCN1C(=O)c1ccc2c(c1)C(C)(C)CCC2(C)C (stereo unspecified)	13µM*	19%	-4%	21µM*	47
COC(=O)Cc1[nH]nc2c1C1(C(=O)N(Cc3ccccc3)c3ccccc31)C(C#N)=C(N)O2 (stereo unspecified)	-7%	12%	6%	-9%	-16
C[C@@H]1CN([C@@H](C)CO)C(=O)c2c(c3ccccc3n2C)-c2ccccc2CO[C@H]1CN(C)C(=O)[C@H](Cc1ccccc1)N(C)C	21µM*	?	-25%	?	-11
O=C(C1=C[C@@H](c2ccc(Br)cc2)C[C@@H](OCCCCO)O1)N1CCN(Cc2ccc3c(c2)OCO3)CC1	?	-14%	-2%	?	?
Cc1sc2nc(CN(Cc3cccs3)C(=O)NC3CCCCC3)[nH]c(=O)c2c1C	?	?	?	23µM*	?
Cc1csc2c(NC3CCN(Cc4ccccc4)CC3)ncnc12	16µM*	-3%	-13%	23µM*	-19
CCOC(=O)CSc1ccc(-c2nc3cc(C)c(C)cc3[nH]2)cn1	?	-4%	-13%	?	-12
Cc1cccn2c(=O)nc(SCC(=O)NC3CCCCC3)nc12	1%	17%	13%	-4%	-10
COc1ccc(NC(=O)c2ccc(-c3ccc([N+](=O)[O-])cc3)o2)cc1	?	0%	-8%	?	-11
CC/C(=N/NC(=O)c1ccccc1O)c1c(C)[nH]n(-c2ccccc2)c1=O	1.8µM*	?	26µM*	2.1µM*	136
FC(F)(F)c1cc(CCN2CCNC[C@H]2Cc2cccc3ccccc23)cc(C(F)(F)F)c1	8.2µM*	-27%	?	8.2µM*	-105*
CC(C)c1ccc(Nc2ncnc3onc(-c4ccc(F)cc4)c23)cc1	?	nt	nt	18µM*	nt
NS(=O)(=O)c1ccc(CCNC(=O)CSc2nc3c(sc(=S)n3-c3ccccc3)c(=O)[nH]2)cc1	-14%	10%	13%	-9%	39
COc1ccc2[nH]cc(CCNc3nc(-c4ccc(N(C)C)cc4)nc4ccccc34)c2c1	23µM*	nt	nt	15µM*	nt
O=C1c2ccccc2C(Nc2ccc(S(=O)(=O)N3CCCCC3)cc2)N1c1ccccn1 (stereo unspecified)	21µM*	2%	-1%	?	?
C#CCOC(=O)Nc1cccn(Cc2c(Cl)cccc2Cl)c1=O	10µM*	?	?	21µM*	?
CC(C)C[C@@H]1CC2=C(C(=O)OC(C)(C)O2)[C@H](CCc2ccccc2)O1	?	-24%	0%	?	63
Cc1onc(-c2ccccc2)c1C(=O)NC(=S)NNC(=O)c1ccc(O)cc1O	4.6µM*	?	-28%	4.1µM*	31
COc1ccc(C(=O)Nc2ccc(Cl)cc2C(=O)NCc2ccco2)cc1	6.5µM*	-28%	-2%	5.2µM*	25
Cc1ccc(NC(=O)CSc2cn(CC(=O)N3CCCCCC3)c3ccccc23)cc1	?	nt	nt	-23%	nt
CCN(CC)CCNC(=O)c1ccc2c(c1)sc1nc(-c3ccc(F)cc3)cn12	3.3µM*	nt	nt	5.8µM*	nt

Screening results deposited in PubChem BioAssay by National Center for Advancing Translational Sciences (NCATS).
